Assay results from publication PMC12136788.
Substitutions are numbered along the chain they refer to. The full ranking holds about 24,000 sequences; the median of “enrichment r” is about 0.99, and the highest 2% start at about 3.7. Many of the other results were omitted from the sample, so the highest values are more common in it than they were.

T1: UNK ZnF1-3 (human, UniProt Q9C0B0 31-174)
T1 sequence: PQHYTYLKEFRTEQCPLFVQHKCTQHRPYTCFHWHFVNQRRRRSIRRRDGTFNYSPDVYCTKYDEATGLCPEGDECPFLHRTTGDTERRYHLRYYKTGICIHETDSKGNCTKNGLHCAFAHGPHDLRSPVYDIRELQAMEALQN

B1: chr10:117127018:117127019:-_ENSMUSG00000020184_ENSMUST00000020408|mus_mus|FALSE|FALSE (ssRNA)
RNA: GGGAGUUCUACAGUCCGACGAUCAGAUGGAAAGGACUUCUCACAUACACUUCCAAAGUCCUUCCAAGCGGAGAUUAUUUAAAAUAUAAGGAAAAUAUAAACAGCCAAUGCAAAUUACUUAAAACACAAAUAUAAAAUAAACAACAACAGAGGAUUGAGCAUCA
B2: chr14:35182089:35182090:-_ENSG00000165410_ENST00000422678|hu_mus|motif|central (ssRNA)
RNA: GGGAGUUCUACAGUCCGACGAUCCUUAAGAUCAAAUGGCACUUGGCUAUUAUUUUAUAGUGGCUUUCCUUCAAGGGAAACGGCAACACUGCCCCCCAGUUUCUCUCCCAGCGUCGAGCGGUCCUUAAUAUCGUCCAAGCCAUUCAACAGAGGAUUGAGCAUCA
B3: chr2:47387770:47387771:-_ENSG00000143933_ENST00000272298|hu_mus|hu_hu_hu_mus_True|18_38 (ssRNA)
RNA: GGGAGUUCUACAGUCCGACGAUCAAGGUUUAAGGACAAUGACAGUAAGAUAAGGGAAGAAAACAUGGAGGAAUGAAGUCCUAAUUACUAUACAUGCAUAUUUUUUUACAGUAGGGGAGAAACCUUUUUUACAGAUAAGUUACACAACAGAGGAUUGAGCAUCA
B4: chr13:90244479:90244480:+_ENSMUSG00000012422_ENSMUST00000161568|mus_hu|FALSE|FALSE (ssRNA)
RNA: GGGAGUUCUACAGUCCGACGAUCCAAAAUGGUGUGCCCAGAGGAAAAGCAAGCACUAUUAAAUAUUAAUGCAAUCCUUAUCAACACAAAUUGAGCCAUUUUAAUAAAAAAGCUAGUCCAAAAAAGGUUCUCAUUCUAUAAAGACAACAGAGGAUUGAGCAUCA
B5: chr3:58389949:58389950:+_ENSMUSG00000075700_ENSMUST00000107924|mus_hu|FALSE|FALSE (ssRNA)
RNA: GGGAGUUCUACAGUCCGACGAUCCAAGAAGAAAACCAUCAUACAUGCAUAAACCUUAUUUUCUUGGCCCCACUGCCAGAUGCUAGGAGCUUGCAUGCCAAAGAAAGCAAAAGGAUCCUUGCCAACAAUUAUUAAGCCUAUUAACAACAGAGGAUUGAGCAUCA
B6: chr17:26793470:26793471:+_ENSMUSG00000001576_ENSMUST00000167662|mus_hu|FALSE|FALSE (ssRNA)
RNA: GGGAGUUCUACAGUCCGACGAUCCGGAGCUUAGAGCCAAAAAUUACAAAUGGCAGAGACUUGAGCUAUCCAUAAGAUAAUUUUAAAAAUCCUUCCACUGGACACUCCCCUUCAUUACAAAAGUAUGCAAACAAUCUUGCUAUACAACAGAGGAUUGAGCAUCA
B7: chr2:91446484:91446485:+_ENSMUSG00000040549_ENSMUST00000099716|mus_hu|motif|central (ssRNA)
RNA: GGGAGUUCUACAGUCCGACGAUCCAAUUUCUCAUCUGCCAUGUGUGUGUUGUAGAUGAGUCUUAGCUGCAUAAAAGUGGCGGUCAGAAACUGAUCAAUAUGGCCGGACAUGGCUUCAGCUUUGUCUUCCUGUCUCAGGACCUCCAACAGAGGAUUGAGCAUCA
B8: 89236039_89237110_928_3pUTR_ENSG00000065243_ENST00000370521|human|control|control (ssRNA)
RNA: GGGAGUUCUACAGUCCGACGAUCGGUUUUGCAUUAUCAAAAGCCAAUUCAUUAGUCUGGACUGCCUGAAGAAUCUGCAUUCGUAUGACUUCUAUUUUUGUCUUGCUGUCCUGGAGCAGUUGCUGAGCUGUACCAUGGAGUUUCCAACAGAGGAUUGAGCAUCA
B9: chr17:56552419:56552420:-_ENSMUSG00000013236_ENSMUST00000086828|mus_hu|FALSE|FALSE (ssRNA)
RNA: GGGAGUUCUACAGUCCGACGAUCAAAAAAUACACUAUUUAAAAAAAAUGAAAUGUCACGGGAUACAGUUACACUGAGAGUUUUAAAAGAAAGCUGGAUUCUGGUCCCAGCCCAGUGUCCCCAGGCUGCAGAGCGGGGAGGAGCCAACAGAGGAUUGAGCAUCA
B10: chr17:56552419:56552420:-_ENSMUSG00000013236_ENSMUST00000086828|mus_mus|mus_mus_mus_hu_False|98_98 (ssRNA)
RNA: B9 RNA with U38A, U39A
B11: chr17:56552419:56552420:-_ENSMUSG00000013236_ENSMUST00000086828|mus_mus|mus_mus_mus_hu_False|1_98 (ssRNA)
RNA: B9 RNA with U38A, U39A, A138C, G139A, C143G
B12: chr17:56552419:56552420:-_ENSMUSG00000013236_ENSMUST00000086828|mus_mus|mus_mus_mus_hu_False|8_48 (ssRNA)
RNA: GGGAGUUCUACAGUCCGACGAUCAAAAAAUACACUAUUUAAAAAAAAUGAAAUGUCACGGGAUACAGUUACACUGAGAGUUUUAAAAAAAAAUAAGAUUCUGGUCCCAGCCCAGUGUCCCCAGGCUGAGUGCGGAAGAGGAGCCAACAGAGGAUUGAGCAUCA
B13: chr17:56552419:56552420:-_ENSMUSG00000013236_ENSMUST00000086828|mus_mus|mus_mus_mus_hu_False|8_98 (ssRNA)
RNA: B12 RNA with U38A, U39A, A88G, A92G, U93C, A94U, A95G
B14: chr5:145543945:145543946:-_ENSG00000133706_ENST00000545646|hu_hu|hu_hu_hu_mus_True|1_8 (ssRNA)
RNA: GGGAGUUCUACAGUCCGACGAUCCUGAACGGCCAGUGGUGGGAAAUAAUCAAGCCAGUGCUCUGCUUCAGAAAACUUCACUAUGUCGUCAUCAGAGAGCCCAAGGGAUUUCAUAAUGUCCCACUGGUAUUUAGAAGAUCCAGCCAACAGAGGAUUGAGCAUCA
B15: chr8:74858975:74858976:-_ENSG00000154582_ENST00000284811|hu_hu|FALSE|FALSE (ssRNA)
RNA: GGGAGUUCUACAGUCCGACGAUCAACCUUGUACGUAAAAUACAUGCAUACUUUCGAUAGCACAUGUGAAGGUAUCUCUCUAAAAUUGACCUCAUUGGUUUCGUUCUCAGCAAACUGACCUGGGCCACUCAACAUGGCUUUUAUCAACAGAGGAUUGAGCAUCA
B16: chr11:100882373:100882374:+_ENSMUSG00000019302_ENSMUST00000044721|mus_mus|mus_mus_mus_hu_True|38_68 (ssRNA)
RNA: GGGAGUUCUACAGUCCGACGAUCUUCCUGGUUUGUGUUGAUUUCCUUCAGUUCAUUUUCAAUCUUCUCGAAAUUGGCCUCUAAGUCAAUCAUGUCCCGAGGGAAGGGAACCUCUGGGUUUUCACCGGUGUCCAUAAUCGGAAUCAACAGAGGAUUGAGCAUCA
B17: chr17:56552419:56552420:-_ENSMUSG00000013236_ENSMUST00000086828|mus_mus|mus_mus_mus_hu_False|58_98 (ssRNA)
RNA: B9 RNA with U38A, U39A, G77C, G79C, U81A
B18: chr17:56552419:56552420:-_ENSMUSG00000013236_ENSMUST00000086828|mus_mus|mus_mus_mus_hu_False|58_58 (ssRNA)
RNA: B9 RNA with G77C, G79C, U81A
B19: 75889693_75893847_892_3pUTR_ENSG00000185009_ENST00000355264|human|control|control (ssRNA)
RNA: GGGAGUUCUACAGUCCGACGAUCCAGAUAGUUUAAUGCAAGCAUCAAUGACCCCCUGAAUUUCUGCAAAGACUGUAGAUCCUGAUUUAUCUAUAAUUGCGUCUAUUUCUUCAACAACAUCAAAAUAGGCUUCAUUGUUUGUGUCAACAGAGGAUUGAGCAUCA
B20: chr16:14299702:14299703:-_ENSMUSG00000022677_ENSMUST00000023357|mus_mus|motif|central (ssRNA)
RNA: GGGAGUUCUACAGUCCGACGAUCCUCAAUUCAGAGUCCCUCUCCCCAAAUGACUCUAGCUUGUAUCAAGUUGAUAUAAAACGGGCCAGGGCAGGCAAUAAUAAUUCAGGUAUUUUUUAAAAAAUCAAACUUCAUAUAAAUUAACAACAGAGGAUUGAGCAUCA
B21: 105548853_105553245_153_3pUTR_ENSMUSG00000068798_ENSMUST00000090678|mouse|control|control (ssRNA)
RNA: GGGAGUUCUACAGUCCGACGAUCAUUUUUCAACAAAAAUCCCCUGAACAAACUGAACUGUCAGAGCAGACUUCCCCACGCCUCCUGAACCAAGGACUACUAGCUUGUACUCACGCAUGAUGCGCUCUGUUUAAAUAUUGACAACAACAGAGGAUUGAGCAUCA
B22: chr10:112362630:112362631:-_ENSMUSG00000074748_ENSMUST00000099276|mus_mus|motif|central (ssRNA)
RNA: GGGAGUUCUACAGUCCGACGAUCGGAUUACUUAUUAAAAAAUAAGAAUCUCCAAAACAAAGGACAGUGGUGAAUUUCAAACGGCCCUCCCCCAAUGAUCCCAGCAUGCGAUAAUGCCAGGUAGUGGCCCCUGGGCAUGCGAUGCAACAGAGGAUUGAGCAUCA
B23: chr16:14299702:14299703:-_ENSMUSG00000022677_ENSMUST00000023357|mus_mus|FALSE|FALSE (ssRNA)
RNA: B20 RNA with G82U, G83A
B24: chr2:4828950:4828951:+_ENSMUSG00000026662_ENSMUST00000115019|mus_mus|motif|central (ssRNA)
RNA: GGGAGUUCUACAGUCCGACGAUCAAAAUCUAGUCUCCCCCAAUAAAUUGUAUUUUAGGCAAAAUCCUCCCAAAUGCUUCGGAAAUAAUACUAAAAAGGGCAUCUGAUUAUACAAGAGCAAUUAAAAAAAUUAAAUAUUUAUUUCAACAGAGGAUUGAGCAUCA
B25: chr2:4828950:4828951:+_ENSMUSG00000026662_ENSMUST00000115019|mus_mus|FALSE|FALSE (ssRNA)
RNA: B24 RNA with G80U, G81A

The binders below were run against T1, UNK ZnF1-3 (assay: nsRBNS (natural sequence RNA bind-n-seq); RBNS binding buffer (assumed for nsRBNS): 25 mM Tris pH 7.5, 150 mM KCl, 3 mM MgCl2, 0.01% Triton X-100, 500 ug/ml BSA, 20 U/ml SUPERase-In, 4 C; UNK is unkempt and MSI1 is Musashi-1; names of the RNAs are library labels; protein concentration not given here; high values mean tight binding).
B1 gave a binding signal of 5.74 enrichment R. Work on B2 yielded a binding signal of 1.04 enrichment R. B3 was tested, and the binding signal was 1.7 enrichment R. B4 gave a binding signal of 4.62 enrichment R. With B5 the binding signal was 1.51 enrichment R. For B6, the binding signal was 3.67 enrichment R. With B7 the binding signal was 0.637 enrichment R. B8 gave a binding signal of 0.571 enrichment R. B9 was tested, and the binding signal was 3.32 enrichment R. For B10, the binding signal was 4.54 enrichment R. In the case of B11, the binding signal is reported as 5.8 enrichment R. With B12 the binding signal was 6.71 enrichment R. Binder B13 has a binding signal of 5.52 enrichment R. With B14 the binding signal was 1.44 enrichment R. Binder B15 has a binding signal of 0.5 enrichment R. Work on B16 yielded a binding signal of 0.443 enrichment R. In the case of B17, the binding signal is reported as 8.92 enrichment R. Binder B18 has a binding signal of 3.59 enrichment R. In the case of B19, the binding signal is reported as 0.939 enrichment R. Binder B20 has a binding signal of 3.78 enrichment R. In the case of B21, the binding signal is reported as 1.18 enrichment R. In the case of B22, the binding signal is reported as 0.719 enrichment R. In the case of B23, the binding signal is reported as 3.28 enrichment R. B24 was tested, and the binding signal was 14.3 enrichment R. Binder B25 has a binding signal of 4.12 enrichment R.
